This is an account of results in PubChem BioAssay (NCI).

Several values for one entry are separate records, joined by “and”; a condition that tells them apart may be missing. Equal values may be shown once. About 79,000 compounds went through this panel and 15% of them were active in at least one assay; those are over-represented in the sample as a whole. The source holds several records for some structures; these can differ, active in one and inactive in another. Activity calls are given as the source filed them. No stated cut-off is given here; in the data, active means growth inhibition above about 70%; inactive means the rest.

Experiment [1] in a line: NCI Yeast Anticancer Drug Screen. Data for the rad50 strain (AID 155).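 Further: 0% = growth of vehicle-only cultures of the same strain.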 The following applies: S. cerevisiae rad50 strain growth inhibition, stronger effect = higher value. The method, boiled down:
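Genetically altered yeast (DNA repair pathway); compound treatment; growth inhibition vs vehicle ctrl.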

Experiment [2] in a line: NCI Yeast Anticancer Drug Screen. Data for the mec2-1 strain (AID 157). The following applies: S. cerevisiae mec2-1 strain, stronger effect = higher value. The method, boiled down: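 Compounds were applied to mec2-1 yeast cells. Their growth was then compared with that of vehicle-treated cultures to give growth inhibition.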
Experiment [3] is described as follows: NCI Yeast Anticancer Drug Screen. Data for the sgs1 mgt1 strain (AID 161).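 Further: 0% = growth of cultures given vehicle only.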 As to conditions: S. cerevisiae sgs1 mgt1 strain, stronger effect = higher value. The method in brief: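 This yeast growth screen uses a strain with defined DNA-repair lesions; compound-treated growth is compared with vehicle-treated growth.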
The nature of experiment [4]: NCI Yeast Anticancer Drug Screen. Data for the cln2 rad14 strain (AID 165).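 Further: 0% = growth equal to vehicle treated cultures.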 As to conditions: S. cerevisiae cln2 rad14 strain, stronger effect = higher value. The method in brief: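 Strain: cln2 rad14 yeast, altered in cell cycle control and DNA damage repair. Read-out: growth inhibition vs vehicle.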
A short description of experiment [5]: NCI Yeast Anticancer Drug Screen. Data for the bub3 strain (AID 167). As to conditions: S. cerevisiae bub3 mutant strain, stronger effect = higher value. The method, boiled down: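 Yeast carrying a defined mutation is treated with each compound, and growth is compared with that of vehicle-exposed cells to give inhibition.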
A short description of experiment [6]: NCI Yeast Anticancer Drug Screen. Data for the mlh1 rad18 strain (AID 175). The following applies: S. cerevisiae mlh1 rad18 strain growth inhibition, stronger effect = higher value. The method, boiled down: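 A repair-deficient yeast strain is exposed to test compound, and growth is scored relative to vehicle-treated controls.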
Setting [7] is: at 5.0 µM (retest, dose inferred, filed as 0.5).
Setting [8] is: at 50.0 µM (retest, dose inferred, filed as 5.0).

With `CCCCN(CCCC)C(Cl)=Nc1ccccc1`, the growth inhibition in experiment [1] (setting [7]) was 35% (inactive); in experiment [1] (setting [8]), 32% (inactive); in experiment [1] (at 50.0 µM), 80.9% (active); in experiment [2] (setting [7]) it was 29% (inactive); in experiment [2] (setting [8]), 24% (inactive); in experiment [2] (at 50.0 µM), 87.1% (active). The growth inhibition in experiment [3] (setting [7]) is 31% (inactive); in experiment [3] (setting [8]), 30% (inactive); in experiment [3] (at 50.0 µM), 88.2% (active); in experiment [4] (setting [7]), 17% (inactive); in experiment [4] (setting [8]), 19% (inactive); in experiment [4] (at 50.0 µM) it was 81% (active). Also, the growth inhibition is 33% (inactive) in experiment [5] (setting [7]); 38% (inactive) in experiment [5] (setting [8]); 82.4% (active) in experiment [5] (at 50.0 µM); 39% (inactive) in experiment [6] (setting [7]); 57% (inactive) in experiment [6] (setting [8]); 77.4% (active) in experiment [6] (at 50.0 µM).
For `Clc1nc2nc(Cl)c(Cl)n2nc1Cl`, the growth inhibition in experiment [1] (setting [7]) was -4% (inactive); in experiment [1] (setting [8]) it was -5% (inactive); in experiment [1] (at 50.0 µM), 98.5% (active); in experiment [2] (setting [7]), -3% (inactive); in experiment [2] (setting [8]), -7% (inactive); in experiment [2] (at 50.0 µM), 99.7% (active). The growth inhibition was -2% (inactive) in experiment [3] (setting [7]); -11% (inactive) in experiment [3] (setting [8]); 99.5% (active) in experiment [3] (at 50.0 µM); 4% (inactive) in experiment [4] (setting [7]); -1% (inactive) in experiment [4] (setting [8]); 98.8% (active) in experiment [4] (at 50.0 µM). Besides, the growth inhibition in experiment [5] (setting [7]) is -5% (inactive); in experiment [5] (setting [8]), -8% (inactive); in experiment [5] (at 50.0 µM), 99.3% (active); in experiment [6] (setting [7]) it was -8% (inactive); in experiment [6] (setting [8]), -4% (inactive); in experiment [6] (at 50.0 µM) it was 99.5% (active).
Consider `O=c1cc[nH]c2ccccc12`, for which the growth inhibition in experiment [1] (setting [7]) was 34% (inactive); in experiment [1] (setting [8]) it was 81% (active); in experiment [1] (at 50.0 µM) it was 13.5% (inactive) and 0% (inactive); in experiment [2] (setting [7]) it was 24% (inactive); in experiment [2] (setting [8]) it was 63% (inactive); in experiment [2] (at 50.0 µM) it was 1.25% (inactive) and -3.85% (inactive). Also, the growth inhibition in experiment [3] (setting [7]) is 16% (inactive); in experiment [3] (setting [8]), 64% (inactive); in experiment [3] (at 50.0 µM), -6.85% (inactive) and 7.5% (inactive); in experiment [4] (setting [7]), 6% (inactive); in experiment [4] (setting [8]), 48% (inactive); in experiment [4] (at 50.0 µM) it was 7.35% (inactive) and -24.1% (inactive). Besides, the growth inhibition was 71% (active) in experiment [5] (setting [7]); 98% (active) in experiment [5] (setting [8]); -1.2% (inactive) and -1.85% (inactive) in experiment [5] (at 50.0 µM); 50% (inactive) in experiment [6] (setting [7]); 88% (active) in experiment [6] (setting [8]); 0.7% (inactive) and 0.35% (inactive) in experiment [6] (at 50.0 µM).
Turning to `CC(C)CCC[C@@H](C)[C@H]1CC[C@H]2[C@@H]3CC=C4N5CCCN=C5CC[C@]4(C)[C@H]3CC[C@]12C`, the growth inhibition is 2% (inactive) in experiment [1] (setting [7]); 98% (active) in experiment [1] (setting [8]); 98% (active) in experiment [1] (at 50.0 µM); -20% (inactive) in experiment [2] (setting [7]); 99% (active) in experiment [2] (setting [8]); 98.7% (active) in experiment [2] (at 50.0 µM). In addition, the growth inhibition was -15% (inactive) in experiment [3] (setting [7]); 89% (active) in experiment [3] (setting [8]); 98.5% (active) in experiment [3] (at 50.0 µM); 0% (inactive) in experiment [4] (setting [7]); 54% (inactive) in experiment [4] (setting [8]); 98.2% (active) in experiment [4] (at 50.0 µM). Also, the growth inhibition is 0% (inactive) in experiment [5] (setting [7]); 97% (active) in experiment [5] (setting [8]); 98.2% (active) in experiment [5] (at 50.0 µM); -8% (inactive) in experiment [6] (setting [7]); 98% (active) in experiment [6] (setting [8]); 97.9% (active) in experiment [6] (at 50.0 µM).
In the case of `Cc1cc(C)[nH]c(=O)n1`, the growth inhibition was -2% (inactive) in experiment [1] (setting [7]); 16% (inactive) in experiment [1] (setting [8]); -22.4% (inactive) and 84.2% (active) in experiment [1] (at 50.0 µM); -1% (inactive) in experiment [2] (setting [7]); 11% (inactive) in experiment [2] (setting [8]); -16.4% (inactive) and 2.9% (inactive) in experiment [2] (at 50.0 µM). Besides, the growth inhibition in experiment [3] (setting [7]) was 2% (inactive); in experiment [3] (setting [8]), 7% (inactive); in experiment [3] (at 50.0 µM), -9.15% (inactive) and 22.4% (inactive); in experiment [4] (setting [7]) it was 6% (inactive); in experiment [4] (setting [8]), 13% (inactive); in experiment [4] (at 50.0 µM) it was -18.1% (inactive) and 22.9% (inactive). The growth inhibition in experiment [5] (setting [7]) was -4% (inactive); in experiment [5] (setting [8]), -2% (inactive); in experiment [5] (at 50.0 µM) it was -2.25% (inactive) and 14.7% (inactive); in experiment [6] (setting [7]), -2% (inactive); in experiment [6] (setting [8]), 7% (inactive); in experiment [6] (at 50.0 µM) it was -14.6% (inactive) and 45.2% (inactive).
